Bioassay records from PubChem BioAssay.
FBW7 act – FBW7 E3 ligase activators, primary screen, biochemical, AlphaScreen, human; F-box/WD repeat-containing protein 7 (Homo sapiens), Q969H0; AlphaScreen FBW7–phospho-cyclin E peptide binding, activator screen; normalized activity (activation), % at 26.1 µM; 0.13% of 650,000 active; in the data active = normalized activity above about 1.9%;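 note: purified mutant Fbw7 with reduced substrate affinity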
GPR151 ag – activators of human GPR151, primary screen, cell-based, PathHunter beta-arrestin, luminescence; 1% of 650,000 active; PathHunter beta-arrestin GPR151 cells; AID 1508602, 2020; G-protein coupled receptor 151 (Homo sapiens), Q8TDV0; activation, % at 11.2 µM; in the data active = activation above about 4.9%;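 note: 0% = median of compound wells and 100% = cells with positive control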
TEAD-YAP block – TEAD-YAP interaction inhibition, primary screen, TEAD-YAP interaction inhibitor project, luminescence, HEK-TIYL cells; inhibition, % at 9.12 µM; 1.4% of 640,000 active; AID 1259422, 2018; TEAD-Gal4/YAP UAS-luciferase luminescence; in the data active = inhibition above about 32%;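 note: 0% = median of test compound wells and 100% = reference inhibitor wells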
MITF primary – MITF inhibitors, primary screen, biochemical, AlphaScreen, human | AlphaScreen MITF homodimerization, bead proximity signal | inhibition, % at 2.6 µM | 0.91% of 650,000 active; in the data active = inhibition above about 50%;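 note: 0% = vehicle wells with protein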
Target sequence (O75030 whole entry, looked up): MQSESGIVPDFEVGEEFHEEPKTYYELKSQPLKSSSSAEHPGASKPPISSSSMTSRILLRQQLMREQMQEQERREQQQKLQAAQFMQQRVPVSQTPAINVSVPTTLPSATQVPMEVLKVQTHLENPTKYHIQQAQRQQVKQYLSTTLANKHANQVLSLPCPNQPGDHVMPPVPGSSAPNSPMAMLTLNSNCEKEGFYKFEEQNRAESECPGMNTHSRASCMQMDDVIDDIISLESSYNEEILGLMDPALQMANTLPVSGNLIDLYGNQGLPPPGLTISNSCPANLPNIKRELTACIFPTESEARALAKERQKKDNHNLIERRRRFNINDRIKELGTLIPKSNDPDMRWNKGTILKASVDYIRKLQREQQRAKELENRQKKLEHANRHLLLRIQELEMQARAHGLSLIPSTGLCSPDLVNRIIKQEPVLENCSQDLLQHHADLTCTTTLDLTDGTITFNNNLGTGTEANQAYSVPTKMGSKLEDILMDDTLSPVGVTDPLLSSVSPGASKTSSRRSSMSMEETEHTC
GPR151 confirm – GPR151 activators, triplicate retest, confirmation, cell-based, PathHunter beta-arrestin, luminescence | shares compounds with GPR151 ag | 6,700 tested, under 10 active | AID 1508609, 2020 | activation, % at 11.2 µM | GPR151 PathHunter beta-arrestin cells, 90 min; % of EA-reagent control over plate median;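 active = mean percent activation across replicates above the confirmation screen cutoff of 4.91%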
GPR119 counter – GPR119 activators in beta-arrestin cells, counter-screen for GPR151 activator project, cell-based, PathHunter beta-arrestin, luminescence, triplicate | shares compounds with GPR151 ag | 0.3% of 6,700 active | activation, % at 11.2 µM | 90 min; 0 = compound-well median, 100 = enzyme-acceptor control;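 active = mean percent activation in the counterscreen above 29.09%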;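 note: counterscreen on off-target GPR119 to flag nonselective hits from the GPR151 activator screen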
Numbers without * were called inactive; . = not tested or not shown. An excerpt weighted towards active compounds, which were near 3.4% of everything screened.

SMILES | FBW7 act | GPR151 ag | TEAD-YAP block | MITF primary | GPR151 confirm | GPR119 counter
C#CCN1C(=O)S/C(=C/c2ccc(C(=O)OC)cc2)C1=O | 0.1 | 5.9* | 2.4 | -6.3 | -0.1 | -5.0
CN(CC(=O)NCCc1ccccc1)S(=O)(=O)c1ccc(Cl)cc1 | -0.3 | 0.0 | 2.9 | -10.0 | . | .
Cc1ccccc1NC(=S)NCc1cccnc1 | 0.1 | 8.3* | 10.1 | 4.8 | 0.6 | 2.1
Cc1cccn2c(=O)c3cc(C(=O)N4CCc5ccccc54)sc3nc12 | 0.1 | 5.0* | 4.3 | 9.5 | -0.2 | 5.7
COc1cc(C2C=C(Nc3ccc(C)cc3)C(=O)N2c2ccc(C)cc2)ccc1O (stereo not drawn) | -0.3 | 0.8 | -14.7 | 0.9 | . | .
CCOC(=O)c1cc(CC)sc1NC(=O)c1ccc(Br)cc1 | 0.1 | 0.2 | 8.9 | -3.0 | . | .
COCCNC(=O)[C@@H]1C[C@H](NCc2ccccc2Cl)CN1C1Cc2ccccc2C1 | -0.1 | 6.4* | -3.3 | -0.9 | 0.6 | 0.1
Cc1ccc(NC(=O)CSc2cn(Cc3ccc(F)cc3)c3ccccc23)cc1 | -0.1 | 7.0* | -1.8 | 5.5 | -1.2 | -3.6
Nc1ccc(C(=O)OCC(=O)NCc2ccc3c(c2)OCO3)cc1 | 0.3 | 1.2 | -0.8 | 13.3 | . | .
Cc1ccc(N2CCOCC2)cc1 | -0.1 | 0.6 | 3.6 | 11.0 | . | .
CN(C)CCNC(=O)C(=O)Nc1ccccc1 | 0.1 | 8.4* | -16.5 | 8.4 | -0.5 | -16.3
CC(C)(C)C(=O)COC(=O)C1=NN(c2ccccc2)C(=O)CC1 | 0.1 | 0.2 | -3.3 | -13.7 | . | .
O=c1[nH]c2nonc2nc1Nc1ccc(Cl)cc1 | 0.0 | -0.4 | -5.2 | -10.4 | . | .
CC(C)(C)NC(=O)Cn1cc(S(=O)(=O)Cc2ccc(F)cc2)c2ccccc21 | 0.0 | 5.3* | 4.9 | 11.9 | 1.2 | 3.9
COc1ccc(-c2cc3nc4c(c(=O)n3[nH]2)CCCC4)cc1 | -0.1 | -1.2 | -61.0 | -5.4 | . | .
COc1ccc(CN(C)CCN(C)C)c(OC)c1C | 0.0 | 6.6* | 4.2 | 9.3 | 0.6 | -0.4
Cc1cc(NS(=O)(=O)c2ccc(Cl)cc2)nn1CC(=O)NCc1ccco1 | -0.3 | 1.0 | -8.3 | -1.2 | . | .
O=C(NC(=S)Nc1ccc(-c2nc3ccccc3o2)cc1)c1cncc(Br)c1 | 0.0 | 6.1* | -14.6 | 3.6 | 0.1 | 15.0
COc1ccc(C2CC(C(F)(F)F)n3nc(C(=O)Nc4cccc(O)c4)cc3N2)cc1 (stereo not drawn) | 0.1 | 5.8* | 1.9 | 14.3 | 0.3 | 11.8
CCCC(CCC)C(=O)NCCN1CCCCC1 | 0.0 | -1.4 | 11.1 | 8.3 | . | .
COC(=O)c1c(OCc2ccc(F)cc2)cc(=O)n2c1CCN(CCO)CC2 | 0.1 | 0.9 | -4.6 | 13.1 | . | .
Cc1nn(-c2ccccc2)c(Cl)c1/C=C1\SC(=S)NC1=O | -0.1 | 5.3* | 0.9 | 3.8 | 0.6 | 8.8
CN1C(=O)/C(=C/C2=Cc3ccccc3OC2)SC1=S | -0.1 | 1.1 | 5.6 | -6.3 | . | .
Cc1cccc(CNC(=O)CC2C(=O)NCCN2Cc2c(F)cccc2Cl)n1 (stereo not drawn) | 0.0 | 5.1* | 9.4 | -2.5 | 0.7 | 5.5
CC(C)(C)NS(=O)(=O)c1cccc([N+](=O)[O-])c1 | -0.1 | -0.8 | 1.0 | 6.0 | . | .
COc1cc2ccccc2cc1C(=O)OCC(=O)C(C)(C)C | 0.1 | -1.0 | 12.8 | 1.5 | . | .
